Screens (PubChem BioAssay)
pCIP destab – p/CIP-EGFP fusion destabilizers, primary screen, fluorescence, F442A cells; Q05BA5; 16 h; decrease of EGFP signal, % at 10 µM; hit rate 0.01% among 290,000; AID 1984, 2009;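 active means EGFP signal decrease of at least 30% at 10 µM or well 3 SD below plate mean, unless failing retest; inactive means the rest, including hits failing retest or dose response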
MOR-DOR inv ag – inverse agonists of MOR-DOR heterodimerization, primary screen, cell-based, luminescence | inhibition, % at 9.3 µM | cell-based MOR-DOR heterodimer luminescence, inverse agonism | Mu-type opioid receptor (Homo sapiens) + Delta-type opioid receptor (Homo sapiens), … | hit rate 0.21% among 340,000; in the data active means inhibition above about 22%, passing the limit was not always enough
HTR5A ag – HTR5A agonists in luminescence cell assay, primary screen, counter-screen for OPRM1-OPRD1 heterodimer agonist project, full-deck HTS; 5-hydroxytryptamine receptor 5A (Homo sapiens), P47898; cell-based; activation, % at 9.3 µM; hit rate 0.61% among 340,000; AID 504692, 2011; in the data active means activation mostly above about 9.5%, no sharp cut-off; inactive means mostly below about 7.6%
MIN6 prolif – inducers of MIN6 beta-cell proliferation, primary screen, ATP luminescence, uHTS; MIN6 cells proliferation, ATPlite luminescence, 48 h; cells starved in 0.2% serum; 100% = growth in 10% serum; proliferation, % at 10 µM; hit rate 0.29% among 330,000; AID 2380, 2010;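 active means compounds whose signal lies at least 3.5 SD above the mean of all wells on their plate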
HTR5A inv ag – HTR5A inverse agonists in luminescence cell assay, primary screen, counter-screen for OPRM1-OPRD1 heterodimer inverse agonist project, full-deck HTS | inhibition, % at 9.3 µM | HTR5A cell line, inverse agonism | hit rate 0.083% among 340,000 | AID 504634, 2011; in the data active means inhibition mostly above about 23%, no sharp cut-off; inactive means mostly below about 18%
MOR-DOR ag – agonists of OPRM1-OPRD1 heterodimerization, primary screen, cell-based, luminescence; cells; activation, % at 9.3 µM; Mu-type opioid receptor (Homo sapiens) + Delta-type opioid receptor (Homo sapiens), …; AID 504326, 2011; hit rate 0.3% among 340,000; in the data active means activation above about 18%
A number is an active result; ! = repeats disagree. Hits are enriched below; roughly 1.4% of the tested compounds scored in any of these assays.

Results for CNc1cc(Cl)c2nonc2c1[N+](=O)[O-] ?
pCIP destab: inactive; MOR-DOR inv ag: 33; HTR5A ag: inactive; HTR5A inv ag: inactive; MOR-DOR ag: inactive

How did CC12CCC(O)CC1CCC1C2CCC2(C)C(C3=CC(=O)OC3)C(O)CC12O (configuration not stated) do in these assays?
MOR-DOR inv ag: inactive; HTR5A ag: 33; HTR5A inv ag: inactive; MOR-DOR ag: 69

What do the screens show for `CN1CCC2(O)OCCCC2C1` (configuration not stated)?
pCIP destab: inactive; MOR-DOR inv ag: inactive; HTR5A ag: inactive; MIN6 prolif: inactive; HTR5A inv ag: inactive; MOR-DOR ag: inactive

Results for FC(F)(F)c1ccccc1NC1=NCCCS1 ?
pCIP destab: inactive; MOR-DOR inv ag: inactive; HTR5A ag: inactive; MIN6 prolif: inactive; HTR5A inv ag: inactive; MOR-DOR ag: inactive

Results for O=C1CN(C(=O)COC(=O)Cc2ccccc2)c2ccccc2N1 ?
pCIP destab: inactive; MOR-DOR inv ag: inactive; HTR5A ag: inactive; MIN6 prolif: inactive; HTR5A inv ag: inactive; MOR-DOR ag: inactive

What do the screens show for `Clc1cccc(CNCCc2c[nH]c3ccccc23)c1`?
pCIP destab: inactive; MOR-DOR inv ag: inactive; HTR5A ag: inactive; MIN6 prolif: inactive; HTR5A inv ag: inactive; MOR-DOR ag: inactive

What do the screens show for `CC(=O)c1ccc2c(c1)C1C(Cl)C(Sc3ccccc3[N+](=O)[O-])CC1C(c1ccccc1[N+](=O)[O-])N2` (configuration not stated)?
pCIP destab: inactive; MOR-DOR inv ag: inactive; HTR5A ag: 11; MIN6 prolif: inactive; HTR5A inv ag: inactive; MOR-DOR ag: inactive

What do the screens show for `CCOC(=O)C1(CCc2ccccc2)CCN(Cc2cccc3cnccc23)CC1`?
pCIP destab: inactive; MOR-DOR inv ag: inactive; HTR5A ag: inactive; MIN6 prolif: inactive; HTR5A inv ag: inactive; MOR-DOR ag: inactive

How did COC(=O)C1=C(c2cccc(C#N)c2)C[C@@H]2CC[C@H]1N2C(=O)NCCOc1ccccc1 do in these assays?
MOR-DOR inv ag: inactive; HTR5A ag: inactive; MIN6 prolif: inactive; HTR5A inv ag: inactive; MOR-DOR ag: inactive

Results for NC(=Nc1ccccc1)NN=Cc1c[nH]c2ccccc12 ?
MOR-DOR inv ag: inactive; HTR5A ag: 13; HTR5A inv ag: inactive; MOR-DOR ag: inactive

How did C[C@]12CCC(=O)C(O)=C1CC[C@@H]1[C@@H]2CC[C@]2(C)C(=O)CC[C@@H]12 do in these assays?
pCIP destab: inactive; MOR-DOR inv ag: inactive; HTR5A ag: inactive; MIN6 prolif: inactive; HTR5A inv ag: inactive; MOR-DOR ag: inactive

How did O=C(c1ccc(N2CC3CC(C2)c2cccc(=O)n2C3)c([N+](=O)[O-])c1)N1CCCCC1 (configuration not stated) do in these assays?
pCIP destab: inactive; MOR-DOR inv ag: inactive; HTR5A ag: inactive; MIN6 prolif: inactive; HTR5A inv ag: inactive; MOR-DOR ag: inactive

What do the screens show for `c1ccc2c(CCNC3=NCCC3)c[nH]c2c1`?
pCIP destab: inactive; MOR-DOR inv ag: inactive; HTR5A ag: 11; MIN6 prolif: inactive; HTR5A inv ag: inactive; MOR-DOR ag: inactive

What do the screens show for `CC(=O)OC1C2CCCC1C(N1CCCC1)CC2` (configuration not stated)?
pCIP destab: inactive; MOR-DOR inv ag: inactive; HTR5A ag: 13!; MIN6 prolif: inactive; HTR5A inv ag: inactive; MOR-DOR ag: inactive

Results for O=c1c2ccccc2nc(/C=C/c2ccccc2F)n1-c1ccccc1O ?
pCIP destab: inactive; MOR-DOR inv ag: inactive; HTR5A ag: inactive; MIN6 prolif: inactive; HTR5A inv ag: inactive; MOR-DOR ag: 29

What do the screens show for `CCN1C[C@]2(COC)CC[C@H](O)[C@]34C1[C@](O)([C@@H](OC)[C@H]23)[C@@]1(O)C[C@H](OC)[C@H]2C[C@@H]4[C@@H]1[C@H]2OC`?
MOR-DOR inv ag: inactive; HTR5A ag: inactive; MIN6 prolif: inactive; HTR5A inv ag: inactive; MOR-DOR ag: inactive

How did CC1(C)C[C@H]2C=C(C=O)[C@]3(C=O)C[C@]3(C)[C@H]2C1 do in these assays?
pCIP destab: inactive; MOR-DOR inv ag: inactive; HTR5A ag: 42; MIN6 prolif: inactive; HTR5A inv ag: inactive; MOR-DOR ag: inactive

What do the screens show for `CCn1nc(-c2ccccc2)nc2c(=O)n(C)c(=O)nc1-2`?
pCIP destab: inactive; MOR-DOR inv ag: inactive; HTR5A ag: inactive; MIN6 prolif: inactive; HTR5A inv ag: inactive; MOR-DOR ag: 24

Results for Cc1cc(NC(=O)COC(=O)c2c(C)nn(Cc3ccccc3)c2C)no1 ?
pCIP destab: inactive; MOR-DOR inv ag: inactive; HTR5A ag: 12; MIN6 prolif: inactive; HTR5A inv ag: inactive; MOR-DOR ag: inactive

Results for CCN(CC)c1ccc(/C=N/c2sc3c(c2C#N)C2CCN3CC2)c(O)c1 ?
pCIP destab: inactive; MOR-DOR inv ag: 42; HTR5A ag: inactive; HTR5A inv ag: inactive; MOR-DOR ag: inactive

What do the screens show for `CCCNC(=O)N1[C@H]2CC[C@@H]1C(C(=O)OC)=C(c1cccc(C#N)c1)C2`?
MOR-DOR inv ag: inactive; HTR5A ag: 13; MIN6 prolif: inactive; HTR5A inv ag: inactive; MOR-DOR ag: inactive

How did C=C1C(=O)OC2CC(C)C3C=CC(=O)C3(C)C(O)C12 (configuration not stated) do in these assays?
MOR-DOR inv ag: inactive; HTR5A ag: inactive; HTR5A inv ag: inactive; MOR-DOR ag: inactive

What do the screens show for `Clc1ccc(COC(Cn2ccnc2)c2ccc(Cl)cc2Cl)cc1` (configuration not stated)?
pCIP destab: inactive; MOR-DOR inv ag: inactive; HTR5A ag: inactive; MIN6 prolif: inactive; HTR5A inv ag: inactive; MOR-DOR ag: inactive

Results for CCOC(=O)C1(c2ccccc2)CCN(CCC(=O)Nc2ccc(C(=O)OC)cc2)CC1 ?
MOR-DOR inv ag: inactive; HTR5A ag: inactive; MIN6 prolif: inactive; HTR5A inv ag: inactive; MOR-DOR ag: inactive

Results for C[C@]12CC[C@H](O)C[C@H]1CC[C@@H]1[C@@H]2CC[C@]2(C)[C@@H](C3=CC(=O)OC3)CC[C@]12O ?
MOR-DOR inv ag: inactive; HTR5A ag: 37; MIN6 prolif: inactive; HTR5A inv ag: inactive; MOR-DOR ag: 71

Results for C=C1C(=O)O[C@@H]2C[C@@H](C)[C@@H]3C=CC(=O)[C@@]3(C)[C@@H](OC(=O)CC(=O)O[C@H]3[C@@H]4C(=C)C(=O)O[C@@H]4C[C@@H](C)[C@@H]4C=CC(=O)[C@]43C)[C@H]12 ?
pCIP destab: inactive; MOR-DOR inv ag: 46; HTR5A ag: inactive; MIN6 prolif: inactive; HTR5A inv ag: inactive; MOR-DOR ag: inactive

What do the screens show for `CC1(C)CN=C(Nc2ccccc2C(F)(F)F)S1`?
pCIP destab: inactive; MOR-DOR inv ag: inactive; HTR5A ag: 11; MIN6 prolif: inactive; HTR5A inv ag: inactive; MOR-DOR ag: inactive
